This is a sample that favours compounds with a hit; in the whole collection about 4.8% have one here.
Calb FLC: C. albicans growth modulation with fluconazole | C. albicans CaCi-2 (fluconazole-resistant clinical isolate) + fluconazole, Alamar Blue growth, 48 h | growth inhibition, % (no concentration beside the values) | 300,000 tested, 0.57% active | AID 1979;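 active means growth inhibition above about 58% in most replicates, limit read from the data, passing the limit was not always enough; inconclusive means exactly half the replicates above a set limit; inactive means most replicates below a set limit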;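 further: all wells also contain fluconazole at 8 µg/ml as a sub-toxic cotreatment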
Mdm2-MdmX inh: human Mdm2/MdmX binding inhibition. O15151+Q00987. SaOS-2 split-luciferase Mdm2/MdmX complementation, luminescence. inhibition, % at 8 µM. 330,000 tested, 3% active. AID 485346;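 active means inhibition of at least 50% at 8 µM in the primary screen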
Target sequence (O15151 whole entry, looked up): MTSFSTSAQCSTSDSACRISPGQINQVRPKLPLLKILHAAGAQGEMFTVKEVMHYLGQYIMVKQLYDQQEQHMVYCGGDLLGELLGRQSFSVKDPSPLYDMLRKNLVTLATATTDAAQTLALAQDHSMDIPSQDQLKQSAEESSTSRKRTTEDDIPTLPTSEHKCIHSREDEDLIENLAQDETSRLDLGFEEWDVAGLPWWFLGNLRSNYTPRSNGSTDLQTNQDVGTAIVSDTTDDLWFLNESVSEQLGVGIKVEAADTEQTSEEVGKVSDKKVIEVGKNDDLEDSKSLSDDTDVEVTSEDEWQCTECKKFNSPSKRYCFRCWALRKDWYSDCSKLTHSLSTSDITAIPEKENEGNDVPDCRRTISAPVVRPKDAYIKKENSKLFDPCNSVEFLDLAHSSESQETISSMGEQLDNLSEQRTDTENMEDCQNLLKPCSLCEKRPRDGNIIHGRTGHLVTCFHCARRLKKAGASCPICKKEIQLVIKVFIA
Target sequence (Q00987 whole entry, looked up): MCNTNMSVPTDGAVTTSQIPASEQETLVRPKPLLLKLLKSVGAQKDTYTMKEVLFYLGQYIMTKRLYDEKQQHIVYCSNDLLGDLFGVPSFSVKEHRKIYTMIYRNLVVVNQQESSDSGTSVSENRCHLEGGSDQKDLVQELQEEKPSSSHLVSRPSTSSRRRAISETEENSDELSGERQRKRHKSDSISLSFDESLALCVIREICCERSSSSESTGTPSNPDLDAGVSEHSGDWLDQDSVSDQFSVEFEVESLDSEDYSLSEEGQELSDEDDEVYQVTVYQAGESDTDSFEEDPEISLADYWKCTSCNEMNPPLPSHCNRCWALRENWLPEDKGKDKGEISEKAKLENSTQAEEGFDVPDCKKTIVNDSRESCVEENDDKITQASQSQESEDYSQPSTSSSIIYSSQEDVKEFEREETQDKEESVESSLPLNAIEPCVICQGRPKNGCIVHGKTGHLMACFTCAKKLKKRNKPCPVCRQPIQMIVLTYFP
MPTP block: inhibitors of mitochondrial permeability transition pore; 360,000 tested, 1.4% active; inhibition, % at 10 µM; isolated mouse mitochondria, Ca2+ swelling absorbance, 30 min;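 active means inhibition of 50% or more, scaled per plate between neutral and stimulator controls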
CSC inhib: cancer stem cell inhibition; cancer stem cell-like cells viability, luminescence; inhibition, % at 7.5 µM; 300,000 tested, 1.1% active; AID 2717; in the data active means inhibition above about 75%; inconclusive means no clear call, values can overlap the other calls; tested in HMLE shEcad cells
Beta cell apopt: blocks beta cell apoptosis; INS-1E cytokine-induced death, ATP luminescence, 48 h; percent of positive-control rescue, neutral wells zero; protection from apoptosis, % (no concentration beside the values); 300,000 tested, 0.8% active; AID 435005;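 active means Every replicate reaches about 75%, or at least half do and their mean reaches it too, limit read from the data; inconclusive means At least half of replicates reach the limit but their mean does not; inactive means Under half of replicates reach the limit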;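 further: higher means more ATP so stronger rescue from cytokine killing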
Mdm2-MdmX conf: confirmation of human Mdm2/MdmX interaction inhibitors; shares compounds with Mdm2-MdmX inh; Mdm2-MdmX binding, luminescent assay; inhibition, % at 8 µM; 10,000 tested, 55% active; AID 489028; in the data active means inhibition above about 40%
FLuc counter: counter-screen for Mdm2/MdmX inhibitors: full-length luciferase. inhibition, % at 8 µM. AID 504607. 6,200 tested, 77% active. SaOS-2 full-length luciferase counterscreen, luminescence. shares compounds with Mdm2-MdmX inh;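 active means mean inhibition at 8 µM reaching about 37%, which flags the compound as non-specific, limit read from the data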;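 further: p53-null SaOS-2 cells with luciferase driven by a doxycycline-inducible promoter; compound on cells about two nights before reading with doxycycline added after day one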
Rh123 counter: mitochondrial membrane potential, counter-screen; shares compounds with MPTP block; isolated mitochondria, Rhodamine 123 fluorescence; inhibition, % at 10 µM; 5,000 tested, 78% active; in the data active means inhibition above about 22%
MPTP abs DR: dose response confirmation of mitochondrial permeability transition pore inhibitors; shares compounds with MPTP block; isolated mitochondria swelling, absorbance; IC50, µM; 780 tested, 58% active; in the data active means IC50 below about 20 µM
MPTP counter DR: counter-screen for mitochondrial permeability transition pore inhibitors, dose response; 780 tested, 49% active; isolated mitochondria counterscreen, fluorescence read-out; shares compounds with MPTP block; IC50, µM; in the data active means IC50 below about 80 µM
A number is an active result; n = inactive; u = inconclusive; x = no result shown.

SMILES	Calb FLC	Mdm2-MdmX inh	MPTP block	CSC inhib	Beta cell apopt	Mdm2-MdmX conf	FLuc counter	Rh123 counter	others
O=C(NNc1ccccc1Br)C(O)(c1cccc(C(F)(F)F)c1)c1cccc(C(F)(F)F)c1	n	93.6	95.3	n	124.9	77.9	87.2	74.1
CC(=O)c1cccc(OCC(O)CNCCc2ccc(Cl)cc2)c1 (configuration not stated)	x	n	n	n	n	x	x	x
O=C(Cc1ccc(Cl)cc1)Nc1ccc(-c2cc3ccccc3oc2=O)c(Cl)c1	n	59.1	63.6	81.7	n	62.3	51.7	71.4
CN(C)S(=O)(=O)c1cccc(-c2nn(-c3ccccc3)cc2/C=C2\SC(=S)NC2=O)c1	x	x	97	94	n	x	x	45
CN(C)CCCNC(=S)NCC(c1ccc(Cl)cc1Cl)c1c[nH]c2ccccc12 (configuration not stated)	n	88.8	76.8	n	n	64.5	n	n
CCc1nc2c(OCCC3CCCCC3)cccn2c1N(C)C(=O)c1ccccc1F	x	x	n	x	x	x	x	x
CC(C)(C)N(NC(=O)Nc1ccc(Cl)c(Cl)c1)C(=O)c1ccccc1	n	86.3	103.9	x	n	66.5	42.6	96.9
CC(=O)c1sc(NC(=O)C2(F)C(F)(F)C(F)(F)C(F)(F)C(F)(F)C2(F)F)nc1C	n	92.7	94.7	n	108.6	84.5	n	91.2
CN1CCCC(CC2c3ccccc3Sc3ccccc32)C1 (configuration not stated)	x	59.1	99.9	n	x	n	64.6	n	MPTP abs DR=9.44;MPTP counter DR=n
CCCN(CC(=O)Nc1cc(Cl)cc(Cl)c1)CC(=O)Nc1ccc(F)c(F)c1F	n	52	57	x	n	n	x	59
CCOC(=O)C1(C)CCCCCN1C(=O)c1ccc(OC)cc1 (configuration not stated)	x	x	n	x	x	x	x	x
O=C(Nc1cccc(Cl)c1)Nc1nnc([C@H]2C[C@H](O)[C@@H](CO)O2)s1	x	x	n	x	x	x	x	x
CN(C)C=NC(=O)c1ccc(N2CCN(c3ncc(C(F)(F)F)cc3Cl)CC2)cc1	n	n	n	n	n	x	x	x
Cc1ccc(CNC(=O)CCC2CCCN(Cc3cc4ccccc4o3)C2)o1 (configuration not stated)	n	n	n	n	n	x	x	x
Cc1[nH]n(-c2ccccc2)c(=O)c1N=Nc1c(O)cc(S(=O)(=O)N(C)C)c2ccccc12	n	82.1	81.2	n	110.7	79.5	56.6	41.8
CCC[C@@H](CN[C@@H](CNC)[C@H](C)CC)NCC1CCC(C(C)(C)C)CC1 (some centres not stated)	n	99	94	n	n	100	n	n	MPTP abs DR=5.3
N=c1n(CCO)c2ccccc2n1CCOc1ccc(Cl)cc1Cl	n	97	87	n	n	42	n	n	MPTP abs DR=4;MPTP counter DR=29
NS(=O)(=O)c1ccc(Sc2nc3ccccc3s2)c([N+](=O)[O-])c1	n	78.9	59.6	n	n	81.8	55.9	43.0
NC(N)=N/N=C/c1cc([N+](=O)[O-])ccc1O	n	n	n	n	n	x	x	x
Cc1cccc(NC(=O)Nc2ccc(Cl)cc2)n1	n	n	n	n	n	x	x	x
Cc1cccnc1C(c1ccc(F)cc1)N(C)C(=O)C1CCN(CCOc2ccc(Cl)cc2Cl)CC1 (configuration not stated)	x	x	n	x	x	x	x	x
Cc1c(OCC(=O)N2CCC(C(=O)NCCCC(=O)O)CC2)ccc2c1oc(=O)c1ccccc12	n	n	n	n	n	x	x	x
CC(C)N=c1scc(-c2cccs2)n1/N=C/c1ccc(O)c(O)c1O	x	n	95	n	n	x	x	50
N#C/C(=N\Nc1cccc([N+](=O)[O-])c1)C(=O)c1ccc(Br)cc1	97.3	97.4	92.6	101.9	104.2	89.3	n	40.6
COc1ccc(-c2coc3c(C(=O)NCC(C)C)cccc23)c(C)c1	x	x	n	x	x	x	x	x
NCC(c1ccccc1Cl)c1c[nH]c2ccccc12 (configuration not stated)	n	n	n	n	n	x	x	x
